Calls of active or inactive are those of the source. The calls were made as follows: active = hit-call score of the fitted dose curve at least 0.9, where 1 is the maximum; inactive = score below 0.9.
Read-out: adenosine kinase (ADK) gene, ADK (gene 132)
Experiment: LTEA_HepaRG_ADK: Life Technologies and Expression Analysis (LTEA) Assay for adenosine kinase (ADK) gene using HepaRG (AID 2283471)
Details: mRNA level, 48 h; actives raise or lower the signal
Procedure: LTEA_HepaRG is a cell based, multiplexed-readout assay that uses HepaRG, a human liver cell line, with measurements taken at 48 hours after chemical dosing on a 96-well plate.LTEA_HepaRG_ADK is one of 102 assay component(s) measured in the LTEA HepaRG cell culture assay. It is a marker of Steatosis.Data from the assay component LTEA_HepaRG_ADK was analyzed into 1 endpoint. This assay endpoint, LTEA_HepaRG_ADK, was analyzed with bidirectional fitting relative to DMSO as the negative control and baseline of activity. Using a type of inducible reporter, measures of mRNA induction for gain or loss-of-signal activity can be used to understand regulation of transcription factor activity. To generalize the intended target to other relatable targets, this assay endpoint is annotated to the kinase intended target family, where the subfamily is steatosis.
A total of 1060 chemcials from the ToxCast library were tested in eight-point concentration-response experiments. Cell culture and cytotoxicity assays were conducted at Thermo Fisher Scientific's Custom Services facility (Madison, WI). A single lot of human HepaRG cells (Thermo Fisher Scientific, Frederick, MD) was used for the cell culture experiments. 96-well format collagen type I coated plates of human HepaRG cells were prepared using established methods. Briefly, cryopreserved HepaRG cells were thawed, plated at a density of approximately 100,000 cells/well in HepaRG Thaw, Plate, and General Purpose media (HPRG770, Thermo Fisher Scientific), and incubated for 48 hours. 0.5% DMSO was selected as vehicle control to balance the requisite need of DMSO in HepaRG cultures to maintain differentiation (for example, baseline metabolism, proportions of hepatocytes vs. cholangiocytes), while enabling further hepatic receptor pathway activation (for example, PXR and CAR) in response to chemical exposure. 48 hours after plating, the culture medium was replaced with HepaRG Serum-Free Incudtion Media. Cells were exposed to each test chemical in duplicate and maintained in CO2 incubators for another 48 hours. Chemical plates were thawed to room temperature and 200x concentrations of treatment groups were prepared. 8-point conentration-reponse curves were made with the highest exposure at 100 uM, followed by half-log dilutions, all in 0.5% DMSO. Each test plate contained variouse controls, induction positive controls (1mM phenobarbital), cytotoxicity positive controls ([…] aflatoxin B1), vehicle controls (0.5% DMSO), and total lysis controls (0.5% DMSO). Cell morphology images were taken using an Essen IncuCyte FLR automated microscope, with six 96-well plates imaged in about 24 minutes. Images were captured and exported and JPEG files. Spent culture media was transfered to black-well plates for the LDH assay, and remaining media was sorted at -80 C for later use. Cells were treated with RLT buffer and frozen until shipped for gene expression analysis. Total RNA was isolated from the cell suspension in 75 uL of Buffer RLT (Qiagen, Germantown, MD 20874) by Quintiles/Expression Analysis (Durham, NC) using a custom isolation procedure. Total RNA from each plate well was transferred to a preamplification plate. Fluidigm's 96.96 Dynamic ArrayTM (Fluidigm, Amsterdam, the Netherlands) technology was used for gene expression analyses by quantitative reverse transcription polymerase chain reaction (qRT-PCR, performed by Quintiles/Expression Analysis, Durham, NC)89. Standard TaqManTM Assays (Applied Biosystems/ThermoFisher Scientific, Foster City, CA) were used to assess the expression of 93 genes selected based on their selectivity and sensitivity to important hepatic receptors known to be modulated by environmental chemicals; importance in human hepatocyte functionality; and hepatotoxicity. […]

| SMILES | outcome | AC50 |
| --- | --- | --- |
| ClC1=C(Cl)[C@]2(Cl)[C@@H]3[C@H]4C[C@H]([C@@H]5O[C@H]45)[C@@H]3[C@@]1(Cl)C2(Cl)Cl | inactive |  |
| CCC(=O)O[C@H]1CC[C@H]2[C@@H]3CCC4=CC(=O)CC[C@]4(C)[C@H]3CC[C@]12C | inactive |  |
| CN(C)c1nc(=O)n(C2CCCCC2)c(=O)n1C | inactive |  |
| CCCCCCCCCC[N+](C)(C)CCCCCCCCCC |  | 79.1 µM (active) |
| ClC1=C(Cl)[C@]2(Cl)[C@@H]3[C@@H]4C[C@@H]([C@H]5O[C@@H]45)[C@@H]3[C@@]1(Cl)C2(Cl)Cl |  | 0.0386 µM (active) |
| O=NN(c1ccccc1)c1ccccc1 |  | 11.8 µM (active) |
| O=S(=O)(O)C(F)(F)C(F)(F)C(F)(F)C(F)(F)C(F)(F)C(F)(F)F | inactive |  |
| CO/C=C(/C(=O)OC)c1ccccc1COc1cccc(C(F)(F)F)n1 | inactive |  |
| Oc1ccc(C(c2ccc(O)cc2)(C(F)(F)F)C(F)(F)F)cc1 |  | 81.6 µM (active) |
| CC(c1ccc(O)cc1)(c1ccc(O)cc1)c1ccc(O)cc1 |  | 75.7 µM (active) |
| O=C(O)C(F)(F)C(F)(F)C(F)(F)C(F)(F)C(F)(F)C(F)(F)C(F)(F)C(F)(F)C(F)(F)F |  | 81.1 µM (active) |
| Cc1cccc(C)c1N | inactive |  |
| Cc1cc(O)ccc1Cl | inactive |  |
| CCNc1nc(NC(C)C)nc(SC)n1 | inactive |  |
| O=C(O)C(F)(F)C(F)(F)C(F)(F)C(F)(F)C(F)(F)F |  | 3 µM (active) |
| Cc1ccc(O)c(C)c1 | inactive |  |
| CCOCCOC(C)=O | inactive |  |
| CCOC(=O)C(O)(c1ccc(Cl)cc1)c1ccc(Cl)cc1 | inactive |  |
| CC(C)(c1ccccc1)c1ccc(O)cc1 | inactive |  |
| C1CC2OC2CC1C1CO1 (stereo not given) | inactive |  |

| SMILES | outcome | AC50 |
| --- | --- | --- |
| COS(=O)(=O)OC | inactive |  |
| O=S(=O)(O)C(F)(F)C(F)(F)C(F)(F)C(F)(F)F | inactive |  |
| O=C(NC(=O)c1cc(F)c(F)cc1Cl)Nc1cc(F)ccc1N1CCC(C(=O)O)CC1 | inactive |  |
| O=C(N[C@H]1CN2CCC1CC2)c1cc2ccoc2cn1 | inactive |  |
| C[C@]12CCC(=O)C=C1CC[C@@H]1[C@@H]2CC[C@@]2(C)[C@H]1CC[C@]2(C)O | inactive |  |
| Cc1ccccc1CO[C@@H]1C[C@@]2(C(C)C)CC[C@]1(C)O2 | inactive |  |
| Cc1cccc([N+](=O)[O-])c1 | inactive |  |
| Clc1ccc(C(c2ccccc2Cl)C(Cl)(Cl)Cl)cc1 (stereo not given) | inactive |  |
| COc1ccc(O)c(C(C)(C)C)c1 | inactive |  |
| Cc1cc(-c2ccc(N)c(C)c2)ccc1N | inactive |  |
| CCCCCCOC(=O)c1ccccc1C(=O)OCCCCCC | inactive |  |
| CCCN(CCC)N=O | inactive |  |
| CCC(C)c1cc([N+](=O)[O-])cc([N+](=O)[O-])c1O (stereo not given) |  | 2.24 µM (active) |
| CCCCCCCCOC(=O)c1ccccc1C(=O)OCCCCCCCC | inactive |  |
| Cc1ccccc1O | inactive |  |
| CCOP(=S)(OCC)SCSC(C)(C)C | inactive |  |
| ClC(Cl)=C(c1ccc(Cl)cc1)c1ccc(Cl)cc1 | inactive |  |
| Nn1cnnc1 | inactive |  |
| Clc1ccc(C(Cl)(Cl)Cl)cc1 | inactive |  |
| Oc1c(Cl)c(Cl)c(Cl)c(Cl)c1Cl |  | 6.68 µM (active) |
